In PubChem BioAssay (NCI):
About 79,000 compounds went through this panel and 15% of them were active in at least one assay; those are over-represented in the sample as a whole. Active and inactive are the calls of the source. Rule as the data show it: active = growth inhibition above about 70%; inactive = the rest.

Legend:
[1] = NCI Yeast Anticancer Drug Screen. Data for the rad50 strain (AID 155);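 also: 0% = growth of vehicle-only cultures of the same strain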; settings: S. cerevisiae rad50 strain growth inhibition; at 50.0 µM; stronger effect = higher value
Procedure, shortened: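 Compounds were tested on a yeast strain with an engineered DNA damage repair alteration; the reported value is growth inhibition normalised to vehicle treatment.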

[2] = NCI Yeast Anticancer Drug Screen. Data for the mec2-1 strain (AID 157); settings: S. cerevisiae mec2-1 strain, at 50.0 µM, stronger effect = higher value
Procedure, shortened: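 Readout is yeast growth inhibition, normalised to vehicle-treated controls, in the mec2-1 strain exposed to compound.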

[3] = NCI Yeast Anticancer Drug Screen. Data for the cln2 rad14 strain (AID 165);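 also: 0% = growth equal to vehicle treated cultures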; settings: S. cerevisiae cln2 rad14 strain, at 50.0 µM, stronger effect = higher value
Procedure, shortened: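 Relative to vehicle controls, growth inhibition of compound-treated cln2 rad14 yeast was recorded.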

[4] = NCI Yeast Anticancer Drug Screen. Data for the bub3 strain (AID 167); settings: S. cerevisiae bub3 mutant strain, at 50.0 µM, stronger effect = higher value
Procedure, shortened: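 Growth of a checkpoint-deficient yeast mutant is measured after compound exposure. Values represent inhibition relative to vehicle.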

[5] = NCI Yeast Anticancer Drug Screen. Data for the mlh1 rad18 strain (AID 175); settings: S. cerevisiae mlh1 rad18 strain growth inhibition; at 50.0 µM; stronger effect = higher value
Procedure, shortened: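 Test agents were incubated with a yeast strain of defined genotype (DNA damage repair defect). Inhibition of growth was derived by comparison with vehicle-exposed cultures.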

[6] = NCI Yeast Anticancer Drug Screen. Data for the sgs1 mgt1 strain (AID 161);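 also: 0% = growth of cultures given vehicle only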; settings: S. cerevisiae sgs1 mgt1 strain, at 50.0 µM, stronger effect = higher value
Procedure, shortened: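 Growth of a repair-deficient yeast mutant was monitored after compound treatment and expressed as inhibition relative to vehicle-treated cultures.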

Measured: growth inhibition

C[Si](C)(C)c1ccc(-c2ccccc2)cc1
inactive: [1] 20.1% | [2] -8.65% | [3] -61.7% | [4] 22.5% | [5] -18.4%

CC(=O)Nc1ccc([N+](=O)[O-])cc1Cl
inactive: [1] 27.6% | [2] 16.9% | [4] 5.1% | [5] 26.4%

COc1ccc(CCN=Cc2ccc(Cl)cc2)cc1OC
inactive: [1] -3.55% | [2] -28.4% | [3] -1.2% | [4] -17.1% | [5] -10.6%

[N-]=[N+]=NCC1OCC(O)C(OCc2ccccc2)C1OCc1ccccc1 (stereo not given)
inactive: [1] -8.6% | [2] -10.4% | [3] -11.8% | [4] -10.4% | [5] 3.3%

CSC1=Nc2ccccc2N=C(c2ccccc2)C1
inactive: [1] 41.9% | [2] -10.8% | [3] 9.05% | [4] 44.8% | [5] 23.3%

CC(C)C(O)(c1ccccc1)C(O)(c1ccccc1)C(C)C (stereo not given)
active: [1] 99.5% | [2] 99.6% | [3] 99% | [4] 99.5%

CC(NN(C)C(=S)Nc1ccccc1)c1ccccn1 (stereo not given)
inactive: [1] -6.7% | [2] -7.15% | [3] -10.8% | [4] -4.75% | [5] -0.1%

N=C1C(O)=CC(=O)C(O)=C1C(=O)O
inactive: [1] -9.1% | [2] 3.9% | [3] 1.95% | [4] -13% | [5] 3.7%

O=C(Nc1cccc(Cl)c1)c1cc2cc(N=Nc3ccc(Br)cc3)ccc2oc1=O
inactive: [1] 36.4% | [2] 33.6% | [3] 29.1% | [4] 9.45% | [5] 18.2%

O=C(O)C#Cc1ccccc1[N+](=O)[O-]
inactive: [1] 21.1% | [2] 25.1% | [3] -15.4% | [4] 14.9%

CC(=O)CC(=O)N1CCC(C)CC1
inactive: [1] 20.4% | [2] -24.9% | [3] 27.6% | [4] -14.1% | [5] -10.2%

CC(=O)OCCCC(C)Nc1ccnc2cc(Cl)ccc12 (stereo not given)
inactive: [1] -8.15% | [2] -8.95% | [3] 19.9% | [4] -7.9% | [5] 11.3%

CC(C)c1ccc(/C=C/C(=O)c2ccc(F)cc2)cc1
inactive: [1] 14.6% | [2] 13.5% | [3] 10.1% | [4] 5.05% | [5] 17.6%

COC(=O)c1nc(N)nc(C(=O)OC)c1C(=O)c1ccc(F)cc1
inactive: [1] 8.55% | [2] -1% | [3] 5.35% | [4] 9.4% | [5] 20.6%

COc1ccccc1C1(CBr)OCCO1
inactive: [1] -6.15% | [2] -7.7% | [3] -5.4% | [4] -3.85% | [5] 9.4%

CCOc1ccccc1NC(=O)C(Br)C(Br)c1ccccc1 (stereo not given)
inactive: [1] -1.1% | [2] 0.65% | [3] -20.9% | [4] 20.1% | [5] 42.3%

CCc1ccccc1NC(=O)C(=O)C1C(=O)N(c2ccccc2)N=C1N (stereo not given)
inactive: [1] -10.2% | [2] -31.4% | [3] 21.4% | [4] -34.5% | [5] -22%

CCCCCc1cc[n+](CC(=O)c2ccccc2)cc1
inactive: [1] 4.45% | [2] 0.7% | [3] -62.7% | [4] -10.4% | [5] 12.8%

COc1ccc(/C=C/C(=O)O)cc1OC
inactive: [1] -1.65% | [2] -12% | [3] -1% | [4] 12.3% | [5] -0.65%

CCC(c1ccc(OCc2ccccc2)cc1)c1cc2c(cc1OCCO)OCO2 (stereo not given)
inactive: [1] 23.7% | [2] 57% | [3] 0.9% | [4] 39.7% | [5] 57%

CC(CC(=O)Nc1ccccc1)C(=O)O (stereo not given)
inactive: [1] 7.85% | [2] -7.1% | [3] -26.4% | [4] 5.55% | [5] 2.55%

CCOC(=O)C[C@@]1(C)C(=O)O[C@H](c2ccccc2)N1C(=O)c1ccccc1
inactive: [1] 13.2% | [2] 6.4% | [3] 29.9% | [4] 11.8% | [5] 15.1%

O=S(=O)(O)CC(O)CSSCC(O)CS(=O)(=O)O (stereo not given)
inactive: [1] 33.2% | [2] -3.55% | [3] -4.05% | [4] 1.4% | [5] -9.1%

CCCCCCCCCCC/C=N\[N+](C)(C)C
active: [1] 98.3% | [2] 99.3% | [3] 96.8% | [4] 98.8% | [5] 98.2%

CCCCC1SC(N)=NC1=O (stereo not given)
inactive: [1] 14.9% | [2] -2.35% | [3] 53.2% | [4] 3.9% | [5] -17.7%

O=C1CCC(=O)N1CC1CC2CCC1C2 (stereo not given)
inactive: [1] 40% | [2] 4.15% | [3] 23.8% | [4] 4.4% | [5] 36%

Cc1csc2nc(-c3ccco3)nn12
inactive: [1] -3.2% | [2] -23.9% | [4] -13.3% | [5] 4.35%

O=CNc1ccc(F)c(F)c1
inactive: [1] -16.8% | [2] -16.4% | [3] -5.35% | [4] -7.2% | [5] -10.1%

Cc1cc(=O)n2c(n1)Nc1ccccc1C2
inactive: [1] 22.5% | [2] -26% | [3] 1.65% | [4] 46.4% | [5] 6.8%

CC1(C)CC(C2=NCCO2)CC(C)(C)N1
inactive: [1] -43.7% | [2] -29.2% | [3] -6.45% | [4] 15.2%

Nc1nc(SCc2ccc(F)cc2)c2[nH]cnc2n1
inactive: [1] 16.8% | [2] 9.35% | [3] -8.8% | [4] 12.8% | [5] -21.9%

C#CCOCn1cc(C)c(=O)[nH]c1=O
inactive: [1] 0.4% | [2] -0.1% | [6] 16.5% | [4] 0.05% | [5] 12.4%

COc1nc(C(O)C2OC(C)(C)OCC2O)[nH]c1C#N (stereo not given)
inactive: [1] 6.05% | [2] 7% | [3] 10.7% | [4] 2.35% | [5] 7.35%

CC1/C(=N/Nc2ccc([N+](=O)[O-])cc2)CC2C3(C)CCC2(C(C)C(=O)O)C(=O)C13 (stereo not given)
active: [1] 78% | [5] 88.7%
inactive: [2] 33.4% | [3] 45.7% | [4] 44.8%

CC(=O)NC1=NN(C(C)=O)C(C)(c2ccccc2)S1=O (stereo not given)
inactive: [1] 9.65% | [2] -1.25% | [3] 10% | [4] -3.95% | [5] 14.7%

COc1ccc(N=c2nc3n4c(c(Br)cc(Br)c4n2)NC(C(Br)(Br)Br)=N3)cc1
inactive: [1] 1.7% | [2] 1.2% | [3] -15.3% | [4] 4.35% | [5] 41.1%

O=C(NNc1c(F)c(F)c(C(F)(F)F)c(F)c1F)c1ccccc1
inactive: [1] 3.55% | [6] -10.9% | [3] -64.3% | [4] -14.8% | [5] -19.1%

CC(C)N(CCCCO)C(C)C
inactive: [1] -0.75% | [6] 14.2% | [3] 0.05% | [4] 2.7% | [5] 3.3%

CCOCCOCCOC12C(=O)C(Cl)=C(Cl)C(=O)C13C1CC2C(Cl)C13 (stereo not given)
active: [1] 99.4% | [6] 98.9% | [3] 98% | [4] 98.7% | [5] 98.2%

COc1ccc(COC=O)cc1
inactive: [1] 21.8% | [6] -0.8% | [3] 1.55% | [4] 11.3% | [5] 24.4%

CC(=O)Nc1nc(C)c(CC/C=C/c2ccc([N+](=O)[O-])cc2)c(Cl)n1
inactive: [1] 8.9% | [6] 38% | [3] -6.35% | [4] 27.2% | [5] 53%

COC(=O)Nc1cc2c3c(c1)CCCN3CCC2
inactive: [1] -6.35% | [6] -2.2% | [3] -10.2% | [4] 10.1% | [5] 1.8%

O=C(NC(CSSCC(NC(=O)OCc1ccccc1)C(=O)O)C(=O)O)OCc1ccccc1 (stereo not given)
inactive: [1] -8.6% | [6] -2.4% | [3] -4.1% | [4] -33% | [5] -25.2%

Cc1ccc(C(=O)OCc2ccccc2CN2CCCCC2)cc1
inactive: [1] 1.6% | [6] -22.6% | [3] -19.7% | [4] 3.6% | [5] 2.1%

COc1ccc(/C=N/Nc2nc3ccccc3c(=O)n2-c2ccccc2)cc1
inactive: [1] -56.3% | [6] -38.6% | [3] -29.2% | [4] -11% | [5] -42%

COc1ccc2c(c1)CCc1cc(OC)ccc1/[N+]([O-])=[N+]\2[O-]
inactive: [1] -1.2% | [6] 6.8% | [3] -70.8% | [4] -5.1% | [5] 14.8%

Cc1ncc(Cl)c2cc3ccccc3cc12
inactive: [1] -2.4% | [6] -0.7% | [3] -24.6% | [4] -3.25% | [5] -7.55%

Cc1c2n(c(=O)[nH]c1=O)C1OC(CO)C(N=[N+]=[N-])C1O2 (stereo not given)
inactive: [1] -5.5% | [6] -42% | [3] -12.3% | [4] -39.2% | [5] -32.2%

CC(C)NC(=O)C1CC2C=CC1C2 (stereo not given)
inactive: [1] 7.7% | [6] 1.75% | [3] 3.25% | [4] -9.85% | [5] 14.8%
